# Screens (PubChem BioAssay)
# G9a block: blocks human histone lysine methyltransferase G9a. G9a H3K9 monomethylation, AlphaScreen, 2 h. Potency, µM (titrated, usually from 102 µM), usual class: inhibitors. actives 8.8% (n = 350,000). AID 504332; also: nearly all actives have a fitted effect of over 75% in size
# Target sequence (Q96KQ7 913-1193 limits assumed): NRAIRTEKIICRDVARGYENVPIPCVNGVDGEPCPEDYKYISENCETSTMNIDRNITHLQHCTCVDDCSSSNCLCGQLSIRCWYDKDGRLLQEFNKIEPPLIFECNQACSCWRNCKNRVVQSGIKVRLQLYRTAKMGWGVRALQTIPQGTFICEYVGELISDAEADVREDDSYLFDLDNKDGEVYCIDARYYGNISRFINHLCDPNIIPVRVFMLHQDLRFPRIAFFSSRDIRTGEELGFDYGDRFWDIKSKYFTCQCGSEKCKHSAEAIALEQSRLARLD
#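 Chemiluminescent proximity detection of H3K9 monomethylation, read after 10 min bead incubation in the dark. Reaction: 20 nM G9a, 500 nM biotin-H3K9 peptide, 20 uM SAM cofactor, 2 h, room temperature, following 15 min enzyme-compound preincubation.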
# BAZ2B block: blocks human BAZ2B | Q9UIF8 | AlphaScreen BAZ2B-H3K14Ac peptide displacement | Potency, µM (series often up to 114 µM), actives largely listed as inhibitors | actives 4.4% (n = 360,000); also: nearly all actives have a fitted effect of over 60% in size
#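 Compounds, titrated to a top concentration of 110 uM, were incubated 30 min at room temperature with preformed BAZ2B/acetyl-K14 H3 peptide complex (50 nM each). Proximity signal was measured by AlphaScreen after 20 min with beads.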
# JMJD2A Tudor: blocks the human JMJD2A Tudor domain | O75164 | AlphaScreen JMJD2A-Tudor / H3K4me3 peptide binding | Potency, µM (top dose mostly 114 µM), hits mostly inhibitors | actives 4.4% (n = 390,000) | AID 504339; also: nearly all actives have a fitted effect of over 50% in size
# L3MBTL1 inh: blocks human L3MBTL1; Q9Y468; AlphaScreen L3MBTL1–H3K9me1 peptide binding; Potency, µM (doses to about 57.1 µM), hits mostly inhibitors; actives 0.66% (n = 230,000); AID 485360; also: nearly all actives have a fitted effect of over 60% in size
#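 First, the protein-peptide complex forms for 30 min at room temperature (L3MBTL1 50 nM, biotinylated H3K9me1 peptide 75 nM). Next, compounds are pin-transferred and incubated 30 min. Finally, AlphaScreen beads are added and read after 30 min.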
# HP1b chromo inh: blocks HP1-beta chromodomain binding to methylated histone tails; AlphaScreen HP1-beta / biotin-H3K9me3 peptide binding; actives 0.56% (n = 390,000); Potency, µM (top dose mostly 114 µM), actives largely listed as inhibitors; P83916; also: nearly all actives have a fitted effect of over 70% in size
# Target sequence (P83916 whole entry, looked up): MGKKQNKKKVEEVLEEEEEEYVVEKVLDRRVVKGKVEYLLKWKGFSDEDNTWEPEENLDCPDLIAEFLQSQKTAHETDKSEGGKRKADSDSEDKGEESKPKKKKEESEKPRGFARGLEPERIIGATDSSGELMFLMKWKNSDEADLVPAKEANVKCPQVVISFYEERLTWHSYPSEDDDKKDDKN
#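 HP1-beta protein (50 nM final) preincubated 30 min at room temperature with biotinylated H3(1-18)K9me3 peptide (50 nM) in PBS pH 7.4, 0.01% Tween-20, then compound added for 30 min. AlphaScreen streptavidin donor/nickel chelate acceptor beads (10 ug/mL final), 30 min dark, luminescence read.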
# Hits are given with their value; n = inactive; u = inconclusive; x = no result shown; ! = repeats disagree; [ ] = dose if it differs, or a comment. Most compounds without a hit are left out; they make up all but 11% or so of the library. Calls follow the shape of the dose curve; as a rule, active = well fitted inhibition curve with a large enough effect; inconclusive = small, poorly fitted or top-dose-only effect; inactive = no such curve, though single readings can be large or run the other way.
SMILES,G9a block,BAZ2B block,JMJD2A Tudor,L3MBTL1 inh,HP1b chromo inh
CN(C)c1ccc(CN(Cc2ccco2)C(=O)COc2ccc(F)cc2)cc1,15.8µM,28.2µM,44.7µM,x,u
c1ccc2c(CN3CCOCC3)c3ccccc3c(CN3CCOCC3)c2c1,u,n,n,n,n
COc1ccc(OCc2ccc(/C=N\NC(=O)c3sccc3C)o2)cc1,40µM,n,n,x,n
CCOC(=O)C1Nc2ccc(OC(F)(F)F)cc2C2C=CCC12 (stereo unspecified),x,x,25µM,x,u
CCCn1c(SCC(=O)NCc2ccc(F)cc2)n[nH]c1=O,n,n,44.7µM,n,n
CCN1CCN(c2ncnc3c2nnn3Cc2ccccc2)CC1,40µM,n,n,n,n
Cc1ccc(Cl)cc1N1CCN(C(=O)CSc2nnc3n2C(C)(C)Cc2ccccc2-3)CC1,8.9µM,n,89µM,n,n
C=CC1=C(C(=O)O)N2C(=O)[C@@H](NC(=O)/C(=N\O)c3csc(N)n3)[C@H]2SC1 (stereo in doubt),x,x,20µM,x,n
CCN(Cc1ccncc1)C(=O)c1cc(COc2ccc(F)cc2Cl)on1,x,n,n,x,n
CC(C)=CC(=O)Nc1ccc(Cl)cc1,n,n,n,n,n
CC(=O)N1CCCC1c1nc2ccccc2n1Cc1c(F)cccc1Cl (stereo unspecified),n,u,n,x,n
CCOc1[nH]n(-c2ccccc2)c(=O)c1C=Nc1ccc(C(=O)OC)cc1,u,n,n,n,n
Cc1snc(S(=O)(=O)/C(C#N)=N/Nc2cccc(C(F)(F)F)c2)c1C#N,14.1µM,u,50.1µM,x,n
Cc1ccc(NC(=O)CSc2n[nH]c(-c3ccccn3)n2)cc1,n,3.98µM,3.98µM,x,n
Cc1ccc(NC(=O)Cn2c(=O)n(CC3CCCO3)c(=O)c3ccccc32)cc1 (stereo unspecified),n,n,n,x,n
CCS(=O)(=O)c1nc(S(=O)(=O)c2ccc(Cl)cc2)c(N2CCc3ccccc3C2)s1,8.91µM,n,n,n,n
Cc1ccc(Cn2c(CCCNC(=O)c3ccco3)nc3ccccc32)cc1,n,n,n,x,n
Cc1ccc(-c2noc(-c3nnn(CC(=O)Nc4cccc(C(F)(F)F)c4)c3N)n2)cc1,u,n,n,x,n
CCOC(=O)c1ccc(OC(=O)c2cn(-c3ccc(C)cc3)c(=O)c3ccccc23)cc1,n,n,n,x,n
O=C(Cn1nnc(-c2ccc(Cl)cc2)n1)NCc1ccco1,u,50µM,n,n[11.4 µM],n
CSc1ccc(CN2CCN(C(=O)CC(C)C)CC2)cc1,n[0.501 µM],79µM,20µM,n[2.29 µM],u
O=C(CN1C(=O)NC2(CCCCC2)C1=O)Nc1ccc(F)cc1,n,n,n,x,n
O=C(c1ccncc1)N1CCN(C(=O)c2cccc3ccccc23)CC1,n,n,n,n,n
COc1ccc(-c2[nH]c(-c3ccccc3)nc2SCC(=O)Nc2nccs2)cc1,11.2µM,u,u,u,n
CC(=O)Nc1ccc(S(=O)(=O)NC2(C(F)(F)F)NC(=O)N(CCc3ccc(F)cc3)C2=O)cc1 (stereo unspecified),n,n,n,x,n
SMILES,G9a block,BAZ2B block,JMJD2A Tudor,L3MBTL1 inh,HP1b chromo inh
Cc1cccc(N2CCN(S(=O)(=O)c3cc(C(=O)Nc4ccc(Oc5ccccc5)cc4)ccc3F)CC2)c1C,n,n,n,x,n
COc1ccc(CN(C)C(=O)Cn2cc(C)c(=O)[nH]c2=O)cc1OC,x,x,79.4µM,x,n
COc1ccc(C(=O)NNC(=O)c2ccncc2)cc1[N+](=O)[O-],n,n,n,x,n
O=C1C=CC2=C3c4cc(O)c(O)cc4CC3(O)COC2=C1O (stereo unspecified),x,x,3.2µM,x,u
CCc1ccc(OCc2nc(-c3ccc(OC)cc3)no2)c(Br)c1,n,n,n,x,n
c1ccc(-c2ccccc2OCCOCCN2CCCCC2)cc1,u,n,3.2µM,n,u
OCCCN1CCN(CCCOc2ccccc2-c2ccccc2)CC1,n,n,n,n,n
CN1CCc2cc3c(c4c2[C@H]1[C@H](O)c1ccccc1-4)OCO3,50.1µM,n,n,n,n
COc1cc(C(=S)N2CCCC2)ccc1OCc1ccccc1,x,u,n,n,n
O=c1[nH]nc(SCc2ccccc2)c(=O)[nH]1,u,n,n,n,n
CCOC(=O)C1CCCN(C(=O)CNC(=O)Cn2ccc3ccccc3c2=O)C1 (stereo unspecified),14.1µM,n,n,n,n
CN(C)C(N)=NCCC[C@H](N)C(=O)O,n[12.7 µM],x,89.1µM,x,n
COc1ccc(OCC(O)CNC(C)c2ccccc2)cc1 (stereo unspecified),n,n,n,x,n
CCOC(=O)c1c(-c2ccccc2)csc1NC(=O)c1cc(-c2cccc(OC)c2)on1,3.98µM,n,n,x,n
COc1ccccc1NC(=O)C(C)N(C)CC(=O)Nc1cccc2ccccc12 (stereo unspecified),x,x,n,n,n
COc1ccc(-n2c(/C=C/c3cccc4ccccc34)nc3ccccc3c2=O)cc1Cl,n,n,n,x,n
COc1cccc(N=Nc2c(=O)[nH]n3c(=O)c4c([nH]c23)CCC4)c1,u,45µM,50µM,u,u
CC(C)(C)c1ccc(C(=O)N2CCNCC2)cc1,n[12.7 µM],n,n,x,n
COC(=O)c1c(NC(=O)c2ccc(Br)o2)sc(C)c1C,50µM,n,n,n,n
CC1=NN(c2ccc(N)cc2)C(=O)C1,8.91µM,u,n[11.4 µM],x,n
O=C(N/N=C/c1cc([N+](=O)[O-])ccc1O)c1cc(-c2ccccc2)nc2ccccc12,u,31.6µM,u,u,n
Cc1ccc(NC(=O)CN2CCN(C(=O)c3ccco3)CC2)cc1S(=O)(=O)N(C)C,x,x,6.3µM,x,u
CN1CCN(S(=O)(=O)c2ccc(NC(=S)NC(=O)C(C)(C)C)cc2)CC1,56µM,n,n[11.4 µM],n,n
CCOc1ccc(Oc2ccccc2NC(=O)CSCC(=O)Nc2cc(C)on2)cc1,n,n,n,n,n
O=C1N/C(=C/c2ccc(N3CCOCC3)o2)C(=O)N1c1ccccc1,10µM,n,u,n,n
SMILES,G9a block,BAZ2B block,JMJD2A Tudor,L3MBTL1 inh,HP1b chromo inh
NC(=O)c1nsc(C(=O)N(c2ccccc2)C(C(=O)NCC2CCCO2)c2cccs2)c1N (stereo unspecified),n,n,n,n,n
COc1ccc(CNc2ccnc(-c3ccccc3CN(C)C)n2)c(OC)c1,n[0.501 µM],x,x,x,x
CCCS(=O)(=O)c1nc(S(=O)(=O)c2ccc(C)cc2)c(NCc2ccccc2Cl)s1,n,n,n,x,n
CCCC1CCC(=NNS(=O)(=O)c2ccc(C)c([N+](=O)[O-])c2)CC1 (stereo unspecified),7.1µM,n,n,n,n
Cc1ccc2onc(CNC(=O)N3CCN(c4cccc(C)c4C)CC3)c2c1,n,n,n,x,n
CCCCOC(=O)CNc1n[nH]c(=S)[nH]c1=O,n[12.7 µM],n,n,x,n
